Mtb betalactam: beta-lactam sensitization of Mtb H37Rv | M. tuberculosis H37Rv growth with meropenem, percent inhibition | inhibition, % at 25 µM | 0.27% of 330,000 active | AID 434955; call rule not given here;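 also: growth measured after seven days incubation then overnight dye step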
Rv3671c protease: inhibits the M. tuberculosis serine protease Rv3671c; AID 2606; P9WHR9; inhibition, % at 5.96 µM; 0.048% of 320,000 active; in the data active = inhibition above about 38%;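 also: extracellular domain of Rv3671c used as enzyme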
RecA splice inh: inhibitors of M. tuberculosis RecA intein splicing | P9WHJ3 | cell-free RecA intein splicing, fluorescence | inhibition, % (concentration not given with the values) | 0.75% of 290,000 active; in the data active = inhibition above about 30%; inconclusive = no clear call, values can overlap the other calls
Target sequence (P9WHJ3 whole entry, looked up, canonical isoform): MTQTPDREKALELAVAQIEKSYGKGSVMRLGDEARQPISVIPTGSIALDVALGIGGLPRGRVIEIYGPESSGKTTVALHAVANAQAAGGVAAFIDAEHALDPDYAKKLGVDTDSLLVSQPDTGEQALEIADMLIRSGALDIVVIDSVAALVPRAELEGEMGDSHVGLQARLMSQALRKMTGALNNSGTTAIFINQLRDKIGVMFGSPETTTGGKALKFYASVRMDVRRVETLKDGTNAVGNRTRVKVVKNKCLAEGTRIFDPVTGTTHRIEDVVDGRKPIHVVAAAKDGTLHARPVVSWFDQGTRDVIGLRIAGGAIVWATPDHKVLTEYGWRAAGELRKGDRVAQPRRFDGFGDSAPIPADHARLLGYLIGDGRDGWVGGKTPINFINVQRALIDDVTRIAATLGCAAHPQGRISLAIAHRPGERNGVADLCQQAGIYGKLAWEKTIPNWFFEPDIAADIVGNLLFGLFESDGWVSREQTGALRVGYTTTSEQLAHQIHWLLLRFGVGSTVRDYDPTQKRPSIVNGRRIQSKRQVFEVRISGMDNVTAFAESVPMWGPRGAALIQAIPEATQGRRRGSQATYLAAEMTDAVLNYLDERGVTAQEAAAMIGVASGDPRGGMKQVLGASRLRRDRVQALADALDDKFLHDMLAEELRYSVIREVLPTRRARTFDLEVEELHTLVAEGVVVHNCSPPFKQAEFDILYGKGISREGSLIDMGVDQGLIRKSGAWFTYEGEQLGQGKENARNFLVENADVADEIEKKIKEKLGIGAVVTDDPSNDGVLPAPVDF
MazF activator: MazEF (E. coli) toxin RNase activation; P0AE70; FAM/BHQ RNA-DNA oligo cleavage fluorescence, 5 h; activation, % at 20 µM; 0.32% of 350,000 active; in the data active = activation above about 50%
Mtb UGM inh: blocks M. tuberculosis UGM enzyme; inhibition, % at 10 µM; P9WIQ1; 0.06% of 320,000 active; AID 504406; purified UGM, fluorescence polarization probe displacement; in the data active = inhibition above about 10%, passing the limit was not always enough; inconclusive = no clear call, values can overlap the other calls
TcdB inh: inhibitors of Clostridioides difficile toxin B glycohydrolase. P18177. TcdB glycohydrolase enzymatic assay, plate reader. inhibition, % at 9.99 µM. 0.24% of 350,000 active. AID 652162; in the data active = inhibition above about 10%
Hits are given with their value; . = inactive; ? = inconclusive; / = no result shown. This is a sample that favours compounds with a hit; in the whole collection about 0.97% have one here.

SMILES	Mtb betalactam	Rv3671c protease	RecA splice inh	MazF activator	Mtb UGM inh	TcdB inh
Cc1ccc2nc3sc(C(=O)NCc4ccco4)c(N)c3cc2c1	.	.	.	81.8	.	/
CCCOC(=O)c1ccc(OC(=O)c2ccco2)cc1	.	.	37.2	.	.	/
NCC[C@@H]1CC[C@H](NS(=O)(=O)Cc2ccccc2)[C@H](CO)O1	/	/	/	/	/	.
O=P1(Oc2ccccc2)OCCCS1 (configuration not stated)	.	.	.	.	.	14
COc1ccccc1OCCNc1ccc(S(=O)(=O)N2CCCC2)cn1	/	/	/	166.9	/	.
O=C(NCC[C@@H]1CC[C@@H](NS(=O)(=O)c2cccc(F)c2)[C@H](CO)O1)c1cnccn1	/	/	/	/	/	.
Nc1nc(Nc2ccccc2)n[nH]1	.	.	.	.	.	13
CC1OC(Nc2ccc(N=Nc3ccccc3)cc2)C(O)C(O)C1O (configuration not stated)	.	.	.	.	.	.
N#C/C(=C/c1ccc(-c2ccccc2[N+](=O)[O-])o1)C(N)=O	.	.	.	54.2	.	.
CCCNC(=O)Nc1ccc2c(c1)C(=O)N(C)[C@@H]1CC[C@H](CC(=O)NC3CCC3)O[C@H]1CO2	/	/	/	/	/	19
N[C@@H]1CCCC[C@H]1N.O=C(O)C(=O)O.[Pt]	.	.	50.5	/	.	/
Cc1ccc(C(=O)Nc2ccc(O)cc2C(=O)O)cc1	.	.	.	.	.	/
Cc1ccccc1C(=O)O/N=C(\N)c1cccc([N+](=O)[O-])c1	/	.	.	.	.	/
Cc1n[nH]c(C)c1N1C(=O)c2cccc3c(N4CCCCCC4)ccc(c23)C1=O	.	.	.	670	14	/
C[C@H]1CN([C@@H](C)CO)C(=O)c2c(c3ccccc3n2C)-c2ccccc2CO[C@H]1CN(C)C(=O)CCC(F)(F)F	/	/	/	/	/	.
O=C1NC(=O)C(=Cc2cn(CCOc3ccc4c(c3)OCO4)c3ccccc23)C(=O)N1	.	.	.	528	.	/
CN(C)CC#Cc1ccc([C@@H]2[C@H](CO)N3CCCCN(C(=O)Nc4ccccc4F)C[C@@H]23)cc1	/	/	/	/	/	.
COc1ccc(Cl)cc1NC(=S)NC1CCCC1	.	.	.	.	.	14.6
O=C(C[C@H]1C[C@@H]2c3cc(NC(=O)c4ccc5c(c4)OCO5)ccc3O[C@@H]2[C@H](CO)O1)NCCc1ccccc1	/	/	/	/	/	.
COc1ccc2c3c(n(C)c2c1)[C@H](CO)N(C(=O)CC1CC1)CC31CN(Cc2nccs2)C1	/	/	/	/	/	.
COc1ccc(CCn2c(=N)c(S(=O)(=O)c3ccc(C)cc3)cc3c(=O)n4ccccc4nc32)cc1	.	.	.	.	20.8	.
Clc1ccc(-c2nnc(SCc3nc4ccccc4[nH]3)o2)c(Cl)c1	.	.	.	70	.	/
O=C(NCc1ccc(F)cc1)c1cccc2c1C(=O)c1ccc(N3CCC(Cc4ccccc4)CC3)cc1S2(=O)=O	.	.	/	.	32.7	.
Cc1[nH]ccc2c1[nH]c1cc(=O)ccc12	.	.	.	.	.	10.3
CCCc1[nH]nc2c1C(c1cc(OC)ccc1F)C(C#N)=C(N)O2 (configuration not stated)	.	.	.	.	.	.
SMILES	Mtb betalactam	Rv3671c protease	RecA splice inh	MazF activator	Mtb UGM inh	TcdB inh
O=C(Nc1ccccc1F)N1C[C@@H]2N[C@H](C1)C2c1ccc(-c2ccccc2)cc1 (some centres not stated)	/	/	/	/	/	.
COCC1CC(c2ccccc2)OC(c2ccc(NC(=O)CCCCCCC(=O)O)cc2)O1 (configuration not stated)	/	/	/	/	/	.
O=C(CN1CCOCC1)N[C@@H]1CC[C@@H](CCNC(=O)Nc2cc(F)ccc2F)O[C@@H]1CO	/	/	/	/	/	.
O=C(Cc1n[nH]c(=O)[nH]c1=O)N/N=C/c1c(O)ccc2ccccc12	.	.	.	71	.	.
Cn1c(=O)c2c(ncn2CC(=O)Nc2nc(-c3ccccc3Cl)cs2)n(C)c1=O	.	.	.	73.8	.	/
C[C@H](CO)N1C[C@H](C)[C@@H](CN(C)CC2CCCCC2)Oc2ccc(NC(=O)Nc3cccc4ccccc34)cc2CC1=O	/	/	/	/	/	.
COc1ccccc1N1CCN(C2CCCN(C(=O)CCC(=O)N(C)C)C2)CC1 (configuration not stated)	.	.	.	.	10.3	.
CCCN1[C@@H]2Cn3c(ccc(-c4ccncc4)c3=O)[C@H]1[C@@H](C(=O)N1CCCCC1)[C@@H]2CO	/	/	/	/	/	.
Cc1ccc(NC(=O)c2ccc(NCC3CCCO3)c([N+](=O)[O-])c2)cc1Cl (configuration not stated)	.	.	.	267.3	.	/
Cn1c(=O)[nH]c(=O)c2c1[nH]c(=S)n2CCCc1ccccc1	/	/	.	.	/	12.2
COc1cccc(C2C3=C(CCCC3=O)Nc3[nH]n(-c4ccccc4)c(=O)c32)c1 (configuration not stated)	.	.	.	.	.	.
Cc1ccccc1CNc1ccc(C(CC(N)=O)NC(=O)c2ccc(Br)cc2)cc1[N+](=O)[O-] (configuration not stated)	.	.	.	81.4	.	.
COc1cccc(-c2cnc3c(c2)C(=O)N([C@H](C)CO)C[C@H](C)[C@@H](CN(C)Cc2ccncc2)O3)c1	/	/	/	/	/	.
O=C(OCCN1C(=O)c2cccc3c(N4CCOCC4)ccc(c23)C1=O)c1ccc(Cl)cc1Cl	.	.	.	.	23	/
Cc1ccc(S(=O)(=O)Oc2cccc(/C=N/n3cnnc3)c2)cc1	.	.	.	.	.	10.5
O=C(Nc1cccc2ccccc12)N1CC=C(c2ccccc2)CC1	.	.	.	78	.	/
CCS(=O)(=O)N1CC2(C1)[C@H](c1ccccc1)[C@@H](CO)N2CC1CCCC1	/	/	/	/	/	.
CC(C)CC#Cc1ccc([C@@H]2[C@H](CO)N3C(=O)CN(S(=O)(=O)c4cccc(F)c4)C[C@@H]23)cc1	/	/	/	/	/	.
CC(=O)NC1=C(N(C)C2CCS(=O)(=O)C2)C(=O)c2ccccc2C1=O (configuration not stated)	.	.	.	.	.	.
Oc1ccc(-c2nccs2)cc1	/	/	/	.	/	21.5
Cc1noc(C)c1S(=O)(=O)Nc1ccc2c(c1)CC(=O)N([C@H](C)CO)C[C@@H](C)[C@H](CN(C)S(=O)(=O)c1cccs1)O2	/	/	/	/	/	.
CCNC(=O)Nc1ccc2c(c1)C(=O)N(C)[C@@H]1CC[C@@H](CC(=O)NC3CCCCC3)O[C@@H]1CO2	/	/	/	/	/	.
Cc1ccc(NC(=O)c2ccc(NCc3ccco3)c([N+](=O)[O-])c2)cc1Cl	.	.	.	334.1	.	/

Screens (PubChem)
